Experimental data as given in PubChem BioAssay (NCI).
This is part of a sample that, as a whole, favours compounds with a hit. Of some 79,000 tested, about 15% had one in any assay. Calls of active or inactive are those of the source. No stated cut-off is given here; in the data, active means growth inhibition above about 70%; inactive means the rest.

Assays:
[1] = NCI Yeast Anticancer Drug Screen. Data for the rad52 strain (AID 147);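 further: 0% = growth of vehicle-treated control cultures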; conditions: S. cerevisiae rad52 mutant growth inhibition, hits give high values
Summary of the method: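 DNA repair-defective yeast; compound exposure; growth scored against vehicle controls.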

[2] = NCI Yeast Anticancer Drug Screen. Data for the rad50EPP+ strain (AID 151);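 further: 0% = growth of vehicle-treated control cultures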; conditions: S. cerevisiae rad50 mutant strain, hits give high values
Summary of the method: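 rad50EPP+ yeast treated with test compounds. Readout: growth vs vehicle control.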

[3] = NCI Yeast Anticancer Drug Screen. Data for the mgt1 strain (AID 153); conditions: S. cerevisiae mgt1 mutant growth inhibition, hits give high values
Summary of the method: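 Growth inhibition relative to vehicle controls was scored for the mgt1 yeast strain after compound exposure.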

[4] = NCI Yeast Anticancer Drug Screen. Data for the rad50 strain (AID 155);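 further: 0% = growth of vehicle-only cultures of the same strain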; conditions: S. cerevisiae rad50 strain growth inhibition, hits give high values
Summary of the method: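 Cells are treated with compound, grown, and their growth is then scored against vehicle-only cultures of the same repair-deficient yeast strain.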

[5] = NCI Yeast Anticancer Drug Screen. Data for the mec2-1 strain (AID 157); conditions: S. cerevisiae mec2-1 strain, hits give high values
Summary of the method: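 Growth inhibition is read against vehicle-treated controls after compound exposure of the mec2-1 yeast strain, which is defective in DNA damage repair or cell cycle control.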

[6] = NCI Yeast Anticancer Drug Screen. Data for the rad14 strain (AID 159);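 further: 0% = growth of vehicle-treated control cultures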; conditions: S. cerevisiae rad14 strain growth inhibition, hits give high values
Summary of the method: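 Readout: yeast growth inhibition, referenced to vehicle-only cultures. Strain bears a defined alteration in DNA damage repair.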

[7] = NCI Yeast Anticancer Drug Screen. Data for the sgs1 mgt1 strain (AID 161);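 further: 0% = growth of cultures given vehicle only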; conditions: S. cerevisiae sgs1 mgt1 strain, hits give high values
Summary of the method: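 Percent growth inhibition was derived by comparing compound-exposed mutant yeast with vehicle-exposed cultures. The strain carries alterations in DNA damage repair.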

[8] = NCI Yeast Anticancer Drug Screen. Data for the CLN2oe strain (AID 163);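 further: 0% = growth of vehicle-only control cultures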; conditions: S. cerevisiae CLN2oe strain, hits give high values
Summary of the method: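 Compound-treated yeast; growth vs vehicle ctrl = % inhibition. Genetically altered strain (cell-cycle control).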

[9] = NCI Yeast Anticancer Drug Screen. Data for the cln2 rad14 strain (AID 165);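 further: 0% = growth equal to vehicle treated cultures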; conditions: S. cerevisiae cln2 rad14 strain, hits give high values
Summary of the method: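 Growth inhibition, relative to vehicle-treated controls, is the read-out. The test organism is a yeast strain with defined genetic alterations, cln2 rad14.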

[10] = NCI Yeast Anticancer Drug Screen. Data for the bub3 strain (AID 167); conditions: S. cerevisiae bub3 mutant strain, hits give high values
Summary of the method: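 Part of a panel of yeast mutants defective in DNA damage repair or cell cycle regulation. Each strain is grown with compound, and inhibition is calculated relative to solvent-treated cultures.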

[11] = NCI Yeast Anticancer Drug Screen. Data for the wt2 strain (AID 169);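 further: 0% = growth of vehicle-treated yeast cultures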; conditions: S. cerevisiae wt2 strain growth inhibition, hits give high values
Summary of the method: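 Compound exposure of yeast; growth compared with vehicle controls; inhibition reported.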

[12] = NCI Yeast Anticancer Drug Screen. Data for the mlh1 strain (AID 171);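 further: 0% = growth of vehicle-treated control cultures of the same strain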; conditions: S. cerevisiae mlh1 strain growth inhibition, hits give high values
Summary of the method: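 Compounds are applied to a genetically altered yeast strain, and its growth is compared with that of vehicle-treated cultures to give percent inhibition.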

[13] = NCI Yeast Anticancer Drug Screen. Data for the sgs1 strain (AID 173);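 further: 0% = growth of vehicle-only control cultures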; conditions: S. cerevisiae sgs1 mutant, hits give high values
Summary of the method: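 Compounds applied to genetically altered yeast; growth compared with vehicle-treated cultures to give % inhibition.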

[14] = NCI Yeast Anticancer Drug Screen. Data for the mlh1 rad18 strain (AID 175); conditions: S. cerevisiae mlh1 rad18 strain growth inhibition, hits give high values
Summary of the method: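 Cells of a genetically altered yeast strain, deficient in DNA damage repair, were treated with compound. Their growth was then compared with that of vehicle-treated cultures to give inhibition.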

[15] = NCI Yeast Anticancer Drug Screen. Data for the rad18 strain (AID 177); conditions: S. cerevisiae rad18 mutant growth inhibition, hits give high values
Summary of the method: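 Compounds are applied to a repair-deficient yeast strain, and growth is compared with that of vehicle-treated cultures to give percent inhibition.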

[16] = NCI Yeast Anticancer Drug Screen. Data for the wt1 strain (AID 149);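 further: 0% = growth of vehicle-treated wt1 cultures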; conditions: S. cerevisiae wt1 strain (SPY 50644) growth inhibition, hits give high values
Summary of the method: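 The wt1 strain was treated with compounds, and growth was compared with vehicle-treated cultures to give inhibition.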

[17] = at 5.0 µM (retest, dose inferred, filed as 0.5)
[18] = at 50.0 µM (retest, dose inferred, filed as 5.0)

Measured: growth inhibition

CCOC(=O)c1[nH]cc(C)c1-c1cccn1-c1ccc(Cl)cc1[N+](=O)[O-]
inactive: [1]; at 1.2 µM 13% | [1]; at 3.7 µM 19% | [1]; at 11.0 µM 27% | [1]; at 33.0 µM 25% | [2]; at 1.2 µM 22% | [2]; at 3.7 µM 30% | [2]; at 11.0 µM 32% | [2]; at 33.0 µM 32% | [2]; at 100.0 µM 55% | [3]; at 1.2 µM 3% | [3]; at 3.7 µM 17% | [3]; at 11.0 µM 20% | [3]; at 33.0 µM 48% | [4]; at 1.2 µM 1% | [4]; at 3.7 µM 8% | [4]; [17] 13% | [4]; at 11.0 µM 14% | [4]; at 33.0 µM 19% | [4]; [18] 43% | [4]; at 50.0 µM 32.5% | [5]; at 1.2 µM 4% | [5]; at 3.7 µM 15% | [5]; [17] 3% | [5]; at 11.0 µM -7% | [5]; at 33.0 µM 14% | [5]; [18] 48% | [5]; at 50.0 µM 46.1% | [6]; at 1.2 µM 21% | [6]; at 3.7 µM 15% | [6]; at 11.0 µM 16% | [6]; at 33.0 µM 31% | [7]; [17] 8% | [7]; at 50.0 µM 64.1% | [8]; at 1.2 µM -7% | [8]; at 3.7 µM -16% | [8]; at 11.0 µM -4% | [8]; at 33.0 µM -5% | [9]; [17] 11% | [9]; [18] 67% | [9]; at 50.0 µM 21.3% | [10]; at 1.2 µM 15% | [10]; at 3.7 µM 13% | [10]; [17] 9% | [10]; at 11.0 µM 12% | [10]; at 33.0 µM 32% | [10]; [18] 68% | [10]; at 50.0 µM 28.8% | [11]; at 1.2 µM -20% | [11]; at 3.7 µM -23% | [11]; at 11.0 µM -17% | [12]; at 1.2 µM 17% | [12]; at 3.7 µM 22% | [12]; at 11.0 µM 27% | [12]; at 33.0 µM 55% | [13]; at 1.2 µM 17% | [13]; at 3.7 µM 22% | [13]; at 11.0 µM 21% | [13]; at 33.0 µM 49% | [14]; [17] 11% | [14]; [18] 65% | [14]; at 50.0 µM 39.7% | [15]; at 1.2 µM 23% | [15]; at 3.7 µM 6% | [15]; at 11.0 µM 7% | [15]; at 33.0 µM 25%
active: [1]; at 100.0 µM 89% | [3]; at 100.0 µM 96% | [4]; at 100.0 µM 90% | [5]; at 100.0 µM 85% | [6]; at 100.0 µM 90% | [7]; [18] 87% | [8]; at 100.0 µM 92% | [10]; at 100.0 µM 91% | [11]; at 33.0 µM 84% | [11]; at 100.0 µM 93% | [12]; at 100.0 µM 96% | [13]; at 100.0 µM 95% | [15]; at 100.0 µM 89%

Cn1c(=O)c2c(nc(N)n2C2OC(CO)C(O)C2O)n(C)c1=O (stereo unspecified)
active: [4]; at 50.0 µM 87.4% | [5]; at 50.0 µM 92% | [7]; at 50.0 µM 85.3% | [9]; at 50.0 µM 88.6% | [10]; at 50.0 µM 89% | [14]; at 50.0 µM 83.8%
inactive: [1]; at 1.2 µM -2% | [1]; at 3.7 µM -1% | [1]; at 11.0 µM -4% | [1]; at 33.0 µM -4% | [1]; at 100.0 µM 0% | [16]; at 1.2 µM -1% | [16]; at 3.7 µM -1% | [16]; at 11.0 µM -2% | [16]; at 33.0 µM -2% | [16]; at 100.0 µM 1% | [3]; at 1.2 µM -1% | [3]; at 3.7 µM -2% | [3]; at 11.0 µM 7% | [3]; at 33.0 µM -7% | [3]; at 100.0 µM 0% | [4]; at 1.2 µM -2% | [4]; at 3.7 µM 0% | [4]; [17] 17% | [4]; at 11.0 µM -11% | [4]; at 33.0 µM -1% | [4]; [18] 22% | [4]; at 100.0 µM 1% | [5]; at 1.2 µM 0% | [5]; at 3.7 µM 1% | [5]; [17] -2% | [5]; at 11.0 µM 1% | [5]; at 33.0 µM -3% | [5]; [18] -19% | [5]; at 100.0 µM -2% | [7]; [17] -17% | [7]; [18] 20% | [8]; at 1.2 µM 1% | [8]; at 3.7 µM -3% | [8]; at 11.0 µM 3% | [8]; at 33.0 µM 3% | [8]; at 100.0 µM 10% | [9]; [17] -9% | [9]; [18] 50% | [10]; at 1.2 µM 0% | [10]; at 3.7 µM 3% | [10]; [17] -19% | [10]; at 11.0 µM 12% | [10]; at 33.0 µM 15% | [10]; [18] 18% | [10]; at 100.0 µM 15% | [11]; at 1.2 µM -4% | [11]; at 3.7 µM -4% | [11]; at 11.0 µM -4% | [11]; at 33.0 µM -2% | [11]; at 100.0 µM 0% | [12]; at 1.2 µM -1% | [12]; at 3.7 µM -7% | [12]; at 11.0 µM -1% | [12]; at 33.0 µM 3% | [12]; at 100.0 µM -1% | [13]; at 1.2 µM -1% | [13]; at 3.7 µM -1% | [13]; at 11.0 µM -1% | [13]; at 33.0 µM -2% | [13]; at 100.0 µM 1% | [14]; [17] 2% | [14]; [18] 37% | [15]; at 1.2 µM -1% | [15]; at 3.7 µM 2% | [15]; at 11.0 µM -1% | [15]; at 33.0 µM -2% | [15]; at 100.0 µM -2%
